Assay outcomes from PubChem.
Sampled rows, rich in hits. Any-hit rate of the full collection: about 1.2%.
Furin inh = blocks human furin protease activity | purified furin, fluorogenic substrate cleavage | AID 463115 | actives 0.061% (n = 220,000) | P09958 | inhibition, % at 20 µM or 30 µM; in the data active = inhibition above about 25%
DTT redox prof = compounds producing H2O2 with reducing agent – biochemical, NIH compound library profiling, artefact control for MLSCN library redox annotation, primary screen. DTT-dependent redox cycling H2O2, phenol red/HRP absorbance; 100% = 100 µM peroxide control, 0% = buffer. AID 878. activation, % at 10 µM. actives 0.03% (n = 200,000);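 active = activation of at least 50% relative to the plate's high and low controls in the primary single-dose screen; inactive = activation below 50%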;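 also: compound incubated with DTT at 0.8 mM final as the reducing agent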
UBC9 SUMO inh = blocks human SUMOylation mediated by UBC9 | HTRF SUMOylation assay, SAE1/SAE2 + UBC9, in vitro | inhibition, % at 35 µM | actives 0.36% (n = 290,000) | AID 2006 | P63279; in the data active = inhibition above about 50%, passing the limit was not always enough
p97 ATPase inh = blocks human p97 ATPase activity; inhibition, % at 8 µM; AID 1481; recombinant p97 ATPase, Kinase-Glo ATP luminescence, 3 h; actives 0.42% (n = 220,000); P55072; in the data active = inhibition above about 15%;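 also: 0% = DMSO vehicle and 100% = wells lacking enzyme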
PKD1 kinase inh = inhibitors of human PKD1 kinase; Q15139; PKD1 kinase fluorescence polarization assay; inhibition, % (concentration not given with the values); actives 0.056% (n = 200,000); in the data active = inhibition above about 50%
Target sequence (Q15139 whole entry, looked up): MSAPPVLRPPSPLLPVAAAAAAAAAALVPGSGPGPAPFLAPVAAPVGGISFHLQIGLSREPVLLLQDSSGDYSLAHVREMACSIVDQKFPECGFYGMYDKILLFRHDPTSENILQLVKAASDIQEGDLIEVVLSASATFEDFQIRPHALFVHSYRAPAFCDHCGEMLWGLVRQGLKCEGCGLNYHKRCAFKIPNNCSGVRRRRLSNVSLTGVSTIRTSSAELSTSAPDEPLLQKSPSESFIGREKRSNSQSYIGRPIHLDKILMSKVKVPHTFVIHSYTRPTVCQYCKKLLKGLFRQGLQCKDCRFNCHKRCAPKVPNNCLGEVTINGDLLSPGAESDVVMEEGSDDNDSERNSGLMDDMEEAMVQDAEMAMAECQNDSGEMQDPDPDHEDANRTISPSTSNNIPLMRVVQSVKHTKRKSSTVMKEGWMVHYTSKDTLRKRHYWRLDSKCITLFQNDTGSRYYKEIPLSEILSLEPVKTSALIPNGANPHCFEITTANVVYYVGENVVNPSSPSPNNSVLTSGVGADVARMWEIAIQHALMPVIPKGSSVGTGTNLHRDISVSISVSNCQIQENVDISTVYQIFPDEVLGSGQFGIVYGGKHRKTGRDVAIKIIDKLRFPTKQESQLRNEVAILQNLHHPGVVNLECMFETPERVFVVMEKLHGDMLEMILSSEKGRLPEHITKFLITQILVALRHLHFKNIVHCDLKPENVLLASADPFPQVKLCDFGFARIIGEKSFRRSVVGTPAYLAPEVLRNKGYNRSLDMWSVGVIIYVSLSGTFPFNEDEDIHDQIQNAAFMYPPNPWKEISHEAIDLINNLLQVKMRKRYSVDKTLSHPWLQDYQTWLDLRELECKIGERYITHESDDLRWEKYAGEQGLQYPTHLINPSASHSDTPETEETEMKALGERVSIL
FAS TE block = FAS thioesterase (human) inhibition | recombinant FAS-TE, OMFH fluorogenic substrate, fluorescence endpoint | inhibition, % at 15 µM | actives 0.67% (n = 360,000) | AID 602261;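 active = compounds whose normalised, plate-corrected inhibition of enzyme fluorescence in the single-dose primary screen is 50% or more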;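 also: 0% = DMSO with enzyme and 100% = substrate without enzyme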
An asterisk follows results filed as active; ? = inconclusive; . = not tested or not shown.

SMILES | Furin inh | DTT redox prof | UBC9 SUMO inh | p97 ATPase inh | PKD1 kinase inh | FAS TE block
COc1cc(C2c3c([nH]c(=O)[nH]c3=O)Nc3ccc4ccccc4c32)cc(OC)c1OC (configuration not stated) | -30 | 0 | 77* | 4 | 5 | 1
N#Cc1c(NC(=O)CSc2ncnc3sccc23)oc(-c2ccco2)c1-c1ccco1 | -18 | 0 | . | 15* | 4 | 20
CNC(=O)COc1coc(CN2CCN(c3ccc(OC)cc3)CC2)cc1=O | . | . | 4 | . | . | -7
N#C/C(=C\c1cn(Cc2ccc(F)cc2)c2ccccc12)C(=O)NCc1ccco1 | -14 | 0 | 51* | 3 | -7 | 0
Cc1ccc(-n2cccc2/C=C2\C(=N)N3N=C(c4ccco4)SC3=NC2=O)cc1 | -5 | 0 | 64* | 4 | -5 | 20
CCN(CC)CCNS(=O)(=O)c1ccc2c3c(cccc13)C(=O)N2 | . | . | 58* | . | . | -4
CC(C)N(C(=O)Nc1ccc2nccnc2c1)C(C)C | -6 | -1 | 94* | 0 | 9 | -5
COc1ccc(Cc2n[nH]c(=S)n2NC(=O)Nc2ccc(Cl)c(Cl)c2)cc1 | -22 | . | 97* | 3 | . | 27
O=C(O)CC1(CC(=O)Nc2nccs2)CCCCC1 | . | . | . | . | . | -3
NS(=O)(=O)c1ccc(CCNC(=O)CCNS(=O)(=O)c2ccccc2C(F)(F)F)cc1 | . | . | . | . | . | -8
Cc1ccc(CNC(=O)/C(C#N)=C\c2ccc(N(C)C)cc2)cc1 | -4 | -4 | 54* | 1 | -1 | .
COc1ccc(CCN2C(=O)CCC2(C)c2nnnn2Cc2ccccc2)cc1OC (configuration not stated) | . | . | . | . | . | -4
C=CCOc1ccc(Cl)cc1-c1noc(-c2csc([C@H]3C[C@H](O)[C@@H](CO)O3)n2)n1 | . | . | . | . | . | -10
CC1=NN(c2ccc(S(=O)(=O)O)cc2Cl)C(=O)C1 | -20 | 0 | 83* | 6 | 6 | -3
CN(C)CCNS(=O)(=O)c1ccc2c3c(cccc13)C(=O)N2 | . | . | 53* | . | . | -5
CC1CC(C)CN(CCCNC(=O)c2ccc3c(c2)ncn3C2CCCC2)C1 (configuration not stated) | . | . | 1 | . | . | -7
CCC(=O)OCCNc1cc(SCCC(=O)OC)c2nonc2c1[N+](=O)[O-] | -3 | 1 | 63* | 0 | 1 | 24
Cc1ccc(C(=O)NC(C)CCc2ccccc2)cc1[N+](=O)[O-] (configuration not stated) | -12 | 1 | 8 | 0 | -4 | 74*
O=C1C2C3c4ccccc4C(c4ccccc43)[C@@H]2C(=O)N1c1nc(-c2ccccc2)cs1 (some centres not stated) | -8 | 0 | -27 | 4 | -5 | 52*
CCOc1cc(C2C(C#N)=C(N)OC(C)=C2C(C)=O)c(Br)c(Br)c1OC(C)C (configuration not stated) | -6 | -1 | 3 | -9 | 7 | 72*
CNC(=O)COC(=O)c1cc(-c2ccco2)nc2ccccc12 | 2 | . | 63* | -4 | . | -3
Cn1c(-c2ccc(C=O)s2)nc2c3ccccc3c3ccccc3c21 | -19 | 7 | 97* | 2 | -4 | -38
Cc1ccc2nc3c(cc(S(=O)(=O)c4ccccc4)c(=N)n3Cc3ccco3)c(=O)n2c1 | -29 | -1 | 80* | 6 | 1 | 24
COc1ccccc1NC(=O)c1ccc(CN(c2cc(Cl)ccc2C)S(=O)(=O)c2ccccc2)cc1 | -16 | 1 | 16 | 0 | -1 | 21
COc1ccc(C(C[N+](=O)[O-])c2c(C)[nH]n(-c3ccccc3)c2=O)cc1 (configuration not stated) | . | . | 87* | . | . | 4
SMILES | Furin inh | DTT redox prof | UBC9 SUMO inh | p97 ATPase inh | PKD1 kinase inh | FAS TE block
COc1cc(C(=O)N/N=C/c2cc([N+](=O)[O-])cs2)cc(OC)c1OC | -6 | -1 | 68* | -6 | 0 | -17
O=C(Cn1ncc2c(=O)oc3ccccc3c21)Nc1nc2ccccc2s1 | 25* | 0 | -2 | 6 | -4 | .
COc1cc2c(cc1NC(=O)COc1ccccc1OC)oc1ccccc12 | -32 | 3 | 0 | 9 | -3 | -4
O=C(COc1ccccc1C(=O)N/N=C\c1ccc(O)c(O)c1)N/N=C/c1ccc(O)c(O)c1 | -13 | -5 | ? | 19* | 13 | -18
CN(C)[C@@H]1C(=O)C(C(=O)NCN2CCCC2)=C(O)[C@@]2(O)C(=O)C3=C(O)c4c(O)cccc4[C@@](C)(O)C3CC12 (some centres not stated) | -10 | 1 | 77* | 23* | 23 | .
CC(C)c1ccc(NC(=O)C2(C)Cc3c(-c4cccc(C(N)=O)c4)ccnc3O2)cc1 (configuration not stated) | . | . | . | . | . | 4
O=C(/C=C/c1cc[n+](CC(=O)c2ccc3cccc4c3c2CC4)cc1)c1ccc2cccc3c2c1CC3 | -14 | . | 32 | 46* | . | 3
O=C(O)c1ccccc1/C=N/NC(=O)c1cc(-c2ccco2)nc2ccccc12 | 4 | . | 78* | 4 | . | 3
Cc1ccc(Cn2c(=N)n(CC(=O)c3ccccc3)c3ccccc32)cc1 | -21 | 0 | 6 | 7 | -3 | 64*
c1ccc2c(c1)nc(NCC1CCCO1)c1nnnn12 (configuration not stated) | -27 | -2 | 10 | 5 | -14 | -9
Cc1cc(C(=O)N/N=C/c2cc(Br)cc(Br)c2OC(=O)c2ccccc2)n[nH]1 | -16 | 1 | -44 | 9 | -13 | .
CN(N=Cc1ccccc1)C(=S)Nc1ccccc1 | . | . | . | . | . | 6
COc1ccc(Cn2c(=O)[nH]c3cc(C(=O)NC4CCCC4)ccc3c2=O)cc1 | -9 | -2 | 11 | -7 | 56* | -9
Cc1ccc(S(=O)(=O)Oc2ccc(/C=C(/NC(=O)c3ccccc3)C(=O)NCCC(=O)O)cc2)cc1 | -21 | 0 | -11 | 0 | -3 | -1
CN(C)CCNC(=O)C1(C)Cc2c(-c3cccc(C(F)(F)F)c3)ccnc2O1 (configuration not stated) | . | . | . | . | . | -9
CCC(=O)N1CCN(c2ccccc2NC(=O)c2ccc(-c3cccc([N+](=O)[O-])c3)o2)CC1 | -7 | 0 | -2 | -4 | -4 | 51*
CC[C@@]12C(=O)N(c3cccc(C)c3)C(=O)N1[C@H](c1ccc(Br)cc1)[C@@H]1C(=O)N(C(C)(C)C)C(=O)[C@@H]12 | . | . | -10 | . | . | 24
O=C(N/N=C/c1cc(Cl)cc([N+](=O)[O-])c1O)c1ccccc1NS(=O)(=O)c1cccs1 | -24 | . | 100* | 4 | . | 27
C=CCN(CC=C)Cc1c(O)ccc2c(=O)c(-c3ccccc3)coc12 | . | . | 31 | . | . | -2
COc1ccc(-c2cc(-c3ccccc3)n3ncnc3n2)cc1 | -31 | 0 | 53* | -3 | 0 | 5
Cn1c(=O)c2c(nc(CN3CCN(c4ccccc4)CC3)n2CCCc2ccccc2)n(C)c1=O | -24 | 1 | . | -4 | -15 | .
CC1=NN(c2ccc(F)cc2)C(=O)C1C(c1cccc(O)c1)c1c(C)[nH]n(-c2ccc(F)cc2)c1=O (configuration not stated) | -18 | 2 | 74 | 33* | -9 | 3
O=C(Nc1cccc(S(=O)(=O)NC2=NCCCCC2)c1)c1cc(-c2ccncc2)nc2ccccc12 | -19 | -1 | 8 | 2 | -8 | -2
CN(C)c1ncnc2c1C(c1ccccc1)C(C)(C)O2 (configuration not stated) | . | . | . | . | . | -7
Oc1ccc(/C=N\Nc2cc(N3CCOCC3)nc(N3CCOCC3)n2)c(O)c1 | -9 | 0 | ? | 11 | 0 | 8
